Source: PubChem (National Center for Advancing Translational Sciences (NCATS))
Only some compounds are listed: those with a hit (about 11% of all), similar ones and a draw of the others.
ALDH1A1 block: qHTS Assay for Inhibitors of Aldehyde Dehydrogenase 1 (ALDH1A1) | Potency, µM (highest dose often 75.3 µM), without a hit: at the highest dose activity, negative = inhibition, usual class: inhibitors | AID 1030, 2008 | Aldehyde dehydrogenase 1A1 (Homo sapiens), P00352 | actives 7.3% (n = 220,000) | Purified ALDH1A1, NADH fluorescence, propionaldehyde substrate; active = well fitted inhibition curve with a large enough effect, not every such curve was filed as active; inconclusive = small, poorly fitted or top-dose-only effect, or another doubt; inactive = no such curve, though single readings can be large or run the other way;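 also: potency is read from the fitted curve at half-maximal effect; plate controls were no enzyme wells and a reference inhibitor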
HttQ103 aggreg: qHTS Multiplex Assay to Identify Dual Action Probes in a Cell Model of Huntington: Aggregate Formation (GFP); actives 1.1% (n = 220,000); PC12 HttQ103-GFP aggregates, Acumen cytometry, 40 h; Potency, µM (top dose mostly 46.1 µM), inactives show at the top dose activity change, negative = inhibition, hits mostly inhibitors; also: potency is read from the fitted curve at half-maximal effect; % is scaled to controls: 0 for no effect and ±100 for the full control effect; nearly all actives have a fitted effect of over 60% in size
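Multiplexed with ATP-based cell death, this channel scores GFP aggregates in PC12 cells expressing inducible HTTex1-Q103-GFP. Induction used 100 nM tebufenozide; compounds were tested in concentration series.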
HTT cytoprotect: qHTS Multiplex Assay to Identify Dual Action Probes in a Cell Model of Huntington: Cytoprotection (ATP). Potency, µM (series often up to 56.4 µM), without a hit: cytoprotection (ATP increase), actives largely listed as activators. AID 1471, 2008. PC12 HTT-Q103 induced, cytoprotection, ATP luminescence, 40 h. actives 0.14% (n = 230,000); also: potency is read from the fitted curve at half-maximal effect; % of control where 0% means no effect; nearly all actives have a fitted effect of over 45% in size
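Compounds were screened for protection of PC12 cells against cell death after tebufenozide induction (100 nM final) of mutant Huntingtin exon 1 (Q103) fused to GFP.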
PNC assembly inh: High Content Assay for Compounds that inhibit the Assembly of the Perinucleolar Compartment; activity change (PNC), negative = inhibition, % at 10 µM; AID 2417, 2010; actives 3.1% (n = 140,000); PC3M PTB-GFP, PNC prevalence imaging, 16 h; hits give low values;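 active = readout at or below -70, meaning at least 70% loss of cells showing the perinucleolar compartment, a nuclear body marking cancer cells; inconclusive = readout between -30 and a set limit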;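 also: plate controls were DMSO wells for no effect and camptothecin positive control wells for full effect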
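Read-out is percentage of cells bearing a perinucleolar compartment, from automated 20x imaging of fixed, Hoechst-stained PC3M PTB-GFP cells. Cells were seeded 4 h, then exposed 16 h to compound (23 nl of library stock) in duplicate plates.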
HPGD inh: qHTS Assay for Inhibitors of HPGD (15-Hydroxyprostaglandin Dehydrogenase); actives 4.3% (n = 150,000); purified HPGD, NADH fluorescence kinetic, PGE2 substrate; 15-hydroxyprostaglandin dehydrogenase [NAD(+)] (Homo sapiens), P15428; Potency, µM, for inactives: at the top dose activity change, negative = inhibition, hits mostly inhibitors; active = well fitted inhibition curve with a large enough effect, not every such curve was filed as active; inconclusive = small, poorly fitted or top-dose-only effect, or another doubt; inactive = no such curve, though single readings can be large or run the other way; also: potency is read from the fitted curve at half-maximal effect; % is scaled to controls: 0 for no effect and ±100 for the full control effect
Target sequence (P15428 whole entry, looked up): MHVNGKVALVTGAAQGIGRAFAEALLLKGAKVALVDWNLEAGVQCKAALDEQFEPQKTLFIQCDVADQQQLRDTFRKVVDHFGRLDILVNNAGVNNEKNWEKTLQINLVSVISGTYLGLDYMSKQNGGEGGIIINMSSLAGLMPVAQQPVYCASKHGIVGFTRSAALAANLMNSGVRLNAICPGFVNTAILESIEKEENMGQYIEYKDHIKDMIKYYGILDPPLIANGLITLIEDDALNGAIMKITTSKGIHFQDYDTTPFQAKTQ
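20 nM HPGD preincubated 15 min at room temperature with compound in 50 mM Tris-HCl pH 8, 0.01% Tween 20. Started with 1 mM NAD+ and 30 uM prostaglandin E2; NADH fluorescence (360/450 nm) read 5 times over 30-s intervals, last minus first.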
CBFb RUNX1 block: qHTS Assay for Compounds Blocking the Interaction Between CBF-beta and RUNX1 for the Treatment of Acute Myeloid Leukemia; Runt-related transcription factor 1 (Homo sapiens) + Core-binding factor subunit beta …; AlphaScreen CBFb-His/RUNX1-biotin binding, biochemical; Potency, µM (doses to about 59.8 µM), inactives show top-dose activity, negative = inhibition, most hits filed as inhibitors; 230,000 tested, under 10 active; AID 1477, 2009; also: % of control where 0% means no effect
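CBF-beta (His) and RUNX1 (biotin), 30 nM each; 20 min preassociation; + compound, 15 min; + beads 50 ng each (Ni, streptavidin), 90 min; RT; AlphaScreen read.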
An asterisk follows results filed as active; ? = inconclusive; nt = not tested or not shown; ! = not active in a repeat; [ ] = another dose, or the depositor's remark. Unless noted, calls follow the shape of the dose curve; as a rule, active = well fitted curve in the direction sought with a large enough effect; inconclusive = small, poorly fitted or top-dose-only effect, or another doubt; inactive = no such curve, though single readings can be large; an effect the other way counts as inactive or inconclusive.

SMILES	ALDH1A1 block	HttQ103 aggreg	HTT cytoprotect	PNC assembly inh	HPGD inh	CBFb RUNX1 block
COc1cc(/C=C2/C(=O)N(c3ccccc3)N=C2C)ccc1OS(=O)(=O)c1ccccc1	?	?	-17%[10 µM]	?	20µM*	9%
CN1CC[C@@]2(c3cccc(O)c3)Cc3nc4ccccc4cc3C[C@H]2C1	-2%	nt	?	nt	-8%	-6%[21.7 µM]
C[n+]1c2cc(N)ccc2cc2ccc(N)cc21	4%	10µM*	-76%	nt	-7%	26%
CC(C)[C@@]1(NC(=O)[C@H]2C[C@H]3c4cccc5[nH]cc(c45)C[C@@H]3N(C)C2)O[C@]2(O)[C@H]3CCCN3C(=O)[C@H](Cc3ccccc3)N2C1=O	nt	nt	8%[1.9 µM]	nt	nt	nt
CC(=O)c1cccc(OCC(O)CN2CC=C(c3ccccc3)CC2)c1 (configuration not stated)	22µM*	-6%	-8%	-8	-8%	-9%
CC(Cc1ccc(C(C)(C)C)cc1)CN1CCCCC1 (configuration not stated)	nt	nt	nt	nt	nt	3%
COc1ccc(CCNCc2ccncc2)cc1	22µM*	0%	-4%	-3	4%	-4%
O=C1/C(=C/c2cc3c(cc2Cl)OCO3)N2CCC1CC2	13µM*	-29%	2%[10 µM]	-3	22µM*	-5%
CCCCN1C(=O)NC(=O)/C(=C/c2cnc(SC)nc2)C1=O	30%	20%	11%	5	20µM*	10%
c1ccc(CCN2CCCCCC2)nc1	13%[13.5 µM]	nt	2%[10 µM]	nt	-14%	nt
Cc1ncc2n1-c1ccc(Cl)cc1C(c1ccccc1F)=NC2O (configuration not stated)	nt	nt	nt	nt	nt	18%
COc1cc(N2CCOCC2)ccc1C=C1C(=O)NC(=O)NC1=O	13µM*	-4%	5%[10 µM]	?	32µM*	-6%
O=C(Oc1ccc(S(=O)(=O)F)cc1F)c1ccccc1Cl	0%[13.5 µM]	nt	-9%[10 µM]	nt	-14%	nt
COc1ccc(OCc2n[nH]c(=S)n2Cc2ccco2)cc1	?	9%	-13%	nt	nt	-12%
CC(C)CNC(=O)c1c(N)n(Cc2ccc3c(c2)OCO3)c2nc3ccccc3nc12	?	?	-31%	17	?	7%
CN1/C(=C\C=C\C2=[N+](C)c3ccc4ccccc4c3C2(C)C)C(C)(C)c2ccccc21	20µM*	2.8µM*	-114%	1	-2%	nt
C/C(=N\Nc1ccccc1)c1c(O)[nH]c(=O)[nH]c1=O	nt	-16%[9.22 µM]	-10%[10 µM]	nt	nt	-3%
O=C(O)C(Oc1nc(=S)[nH]c(=S)[nH]1)(c1ccc(Cl)cc1)c1ccc(Cl)cc1	4%[13.5 µM]	nt	-6%[10 µM]	nt	-6%	nt
CCOC(=O)c1c(/N=C/c2c(O)n(-c3ccc(F)cc3)c(=S)[nH]c2=O)sc2c1CCCC2	18µM*	4%	0%	-11	0%	1%
CC(C)C(C)/C=C/C(C)C1CCC2C3=CC=C4CC(O)CCC4(C)C3CCC21C (configuration not stated)	?	nt	-9%	nt	-11%	-2%
Cc1nc2c(=O)n(C)c(=O)nc-2n(C)n1	-5%	-6%	-38%[10 µM]	-93*	-18%	10%
c1ccc(CCN2CCOCC2)nc1	-6%[13.5 µM]	nt	23%[10 µM]	nt	-2%	nt
Oc1c(Br)cc(Br)cc1Br	-1%	8%	-8%	nt	-9%	13%[21.7 µM]
NC1CCc2cc(O)c(O)cc2C1 (configuration not stated)	7.9µM*!	nt	16%	nt	-14%	-13%
CN1CCN(c2ccc(/C=C3\C(=O)NC(=S)N(c4cccc(Br)c4)C3=O)o2)CC1	?	?	nt	?	-10%	-9%
Nn1c(COc2ccc(Cl)cc2)n[nH]c1=S	25µM*	?	nt	nt	nt	-1%
O=[As]O[As]=O (configuration not stated)	nt	-8%	-12%	nt	nt	nt
